Experimental findings from PubChem BioAssay AID777 (Sanford-Burnham Center for Chemical Genomics, 2007) are described below.

In all, about 96,000 compounds went through this assay and about 19,000 (20%) were called active. A selection follows. A number with no mark means an inactive call.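 Rule for the calls: active = blocking of liver enzyme CYP2C9 beyond about 50% at 5 µM (limit read from the data); inactive = the rest.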

Chain of Cytochrome P450 2C9 (Homo sapiens) (P11712 whole entry, looked up): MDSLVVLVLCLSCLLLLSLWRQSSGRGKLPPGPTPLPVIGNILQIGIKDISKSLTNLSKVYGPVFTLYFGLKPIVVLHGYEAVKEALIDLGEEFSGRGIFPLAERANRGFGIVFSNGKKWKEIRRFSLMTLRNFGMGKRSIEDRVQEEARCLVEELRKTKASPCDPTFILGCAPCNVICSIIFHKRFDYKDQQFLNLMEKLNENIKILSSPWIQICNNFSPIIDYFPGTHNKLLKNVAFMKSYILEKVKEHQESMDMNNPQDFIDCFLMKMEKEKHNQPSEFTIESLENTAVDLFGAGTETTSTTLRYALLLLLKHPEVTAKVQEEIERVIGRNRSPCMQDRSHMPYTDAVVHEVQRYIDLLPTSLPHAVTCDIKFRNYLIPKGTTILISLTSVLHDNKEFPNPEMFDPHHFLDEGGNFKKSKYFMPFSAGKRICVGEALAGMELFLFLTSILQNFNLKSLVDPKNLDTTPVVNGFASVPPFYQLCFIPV

This experiment has as its target Cytochrome P450 2C9 (Homo sapiens) (UniProt P11712). As to the kind of experiment: blockers of cytochrome P450 2C9 activity – biochemical, luminescence, ADME assay, primary screen (AID 777). The conditions noted are these: CYP2C9 Supersomes, luciferin-H conversion, at 5 µM, stronger effect = higher value.
On to `CCC(C(=O)NCc1ccc(OC)cc1)n1nc(C)n2c(cc3occc32)c1=O` (centres undefined), for which the inhibition is 82.8% (active). For the compound `CCn1c(SCC(=O)Nc2cccc(F)c2)nnc1-c1cc2cc(Br)ccc2o1`, the inhibition is 36%. Regarding `COC(=O)c1sccc1N/N=C(\C)c1ccc(F)c(Cl)c1`, the inhibition was 9.3%.

As to `CCS(=O)(=O)Nc1cc(C(=O)OC)ccc1C(=O)OC`, the inhibition was 37.5%. As to `COc1cc(C2C(C(=O)c3ccc(C)o3)=C(O)C(=O)N2CCc2ccccc2)ccc1O` (centres undefined), the inhibition was 5.2%. In the case of `CCCCn1c(SCC(=O)NCCc2ccc(OC)c(OC)c2)nc2c1c(=O)n(C)c(=O)n2C`, the inhibition was -17.3%. In the case of `COc1ccc(C)cc1N(C)C(=O)c1coc(=O)c2ccccc12`, the inhibition is 33.1%. The same measure for `COc1cccc(NC(=O)Cc2ccc(C)cc2)c1`: 21.1%; for `CSc1ccc(/C=N\NC(=O)COc2ccc(Cl)cc2Br)cc1`: 36%.

`CCC(=O)N1CCN=C1SCc1ccc(F)cc1`: the inhibition was 11%. With `CCCN1C(=O)C(NS(=O)(=O)c2ccc(N)cc2)(C(F)(F)F)C(C(=O)OC)=C1C` (centres undefined), the inhibition was -3.4%. For `CCC(C)(C)NC(=O)C(c1cccn1C)N(Cc1ccc(C)cc1)C(=O)Cn1nnc2ccccc21` (centres undefined), the inhibition is 28.4%. On to `c1ccc(-n2nnnc2N2CCOCC2)cc1`, for which the inhibition was -5.9%. With `COC(=O)CSC1=C(C#N)C(c2ccccc2OC)C(C(=O)OC)C(=O)N1` (centres undefined), the inhibition was 24%.

For the compound `O=C(CC1N=C2c3ccccc3N=C(SCc3ccccc3Cl)N2C1=O)NCc1ccco1` (centres undefined), the inhibition is 85.2% (active). On to `Cn1c(SCC(=O)NC2CCCCC2)nnc1-c1cc2ccccc2o1`, for which the inhibition is 9.1%.

In the case of `Cc1ccc2nc(-c3ccc(SCC(=O)Nc4cc(C)on4)nc3)[nH]c2c1`, the inhibition was 2.6%.

Take `Cc1ccc(S(=O)(=O)n2nc(OC(=O)C(C)(C)C)cc2N)cc1`: the inhibition was 50.4% (active).

Turning to `CC1=Nn2c(nnc2-c2ccccc2)SC1`, the inhibition is -4.9%.

Take `O=c1c2ccccc2nc(CSc2nnnn2-c2ccccc2)n1-c1ccccc1`: the inhibition is -6.4%.

Consider `COc1ccc(-c2noc(-c3ccc(C)cc3)n2)cc1`, for which the inhibition is -13.8%. Turning to `CCOC(=O)N1CCN(CC(=O)c2c(C)[nH]c3ccccc23)CC1`, the inhibition is -60.1%. For `CCCCCN1CC(O)=C(c2nc(-c3ccc(Cl)cc3)cs2)C1=N`, the inhibition is 62.1% (active). Turning to `CCC(=O)NC(Nc1cc(C)ccn1)(C(F)(F)F)C(F)(F)F`, the inhibition is 23.8%. Consider `CCN(Cc1cc2cc(C)ccc2[nH]c1=O)S(=O)(=O)c1ccccc1`, for which the inhibition is 5.9%. Take `COc1ccc(CN(C(=O)c2cccs2)c2nccs2)cc1OC`: the inhibition is 99% (active). For `O=C(CCCN1C(=O)c2cccc3cccc(c23)C1=O)N1CCN(Cc2ccc3c(c2)OCO3)CC1` the value was -138%. With `Cc1cccc(OCC(O)Cn2c(=N)n(CCN3CCOCC3)c3ccccc32)c1` (centres undefined), the inhibition was -8.4%. In the case of `FC(F)(F)c1nc2ccccc2nc1N/N=C/c1ccc(Cl)cc1`, the inhibition is 21.3%. For the compound `O=C(c1c(Cl)nc2sccn12)N1CCCc2ccccc21`, the inhibition was 28.1%.

With `O=S(=O)(c1ccc(F)cc1)n1ccc(-c2cnc(-c3ccccc3)s2)n1`, the inhibition is 53.9% (active).

As to `CC(C)(C)N1CC(c2nc3ccccc3n2Cc2ccc(F)cc2)CC1=O` (centres undefined), the inhibition is 22.8%. Take `CCn1c(SCC(=O)Nc2ccc(OC)c(OC)c2)nnc1-c1c[nH]c2ccccc12`: the inhibition is 93.3% (active). Consider `CCOc1cccc(-c2nnc3sc(COc4ccc(OC)cc4)nn23)c1`, for which the inhibition is 20.9%.

`COc1ccc2c(c1)CCc1c(C(=O)Nc3c(C)n(C)n(-c4ccccc4)c3=O)noc1-2`: the inhibition was 14%. On to `Cc1ccccc1NC(=O)NCc1ccco1`, for which the inhibition is -34.3%.

For `COc1ccc(CCn2c(NCCCN3CCOCC3)nc3c2c(=O)[nH]c(=O)n3C)cc1`, the inhibition is 16.8%. In the case of `Cc1ccccc1OCc1nnc(SCC(=O)N2c3ccccc3Sc3ccc(Cl)cc32)o1`, the inhibition is 57.3% (active). Regarding `CC(NC(=O)c1ccco1)C(=O)Nc1nc(-c2ccccn2)cs1` (centres undefined), the inhibition was 9.7%. As to `c1ccc(Nc2nc(N3CCOCC3)c3ccccc3n2)cc1`, the inhibition is 56.9% (active). `C=CCn1c(SCc2c(C(=O)OC)sc(N)c2C(=O)OC)nnc1-c1ccc(Cl)cc1`: the inhibition is 79% (active). On to `O=C(c1ccccn1)c1ncc(C(F)(F)F)cc1Cl`, for which the inhibition is 11.2%.

As for `O=C(NCc1ccccc1)C1CCCN(S(=O)(=O)c2cccs2)C1` (centres undefined), the inhibition was 81.9% (active).

Consider `COc1cc(-c2nc(-c3ccncc3)no2)cc(OC)c1OC`, for which the inhibition is 76.6% (active).

Take `Cc1cc(NC(=O)CCC(=O)N(c2ccccc2)C(C(=O)NC2CCCC2)c2ccncc2)no1` (centres undefined): the inhibition is 55.9% (active).

Turning to `O=C(NC(C(=O)NCCN1CCOCC1)C12CC3CC(CC(C3)C1)C2)C1CCCCC1` (centres undefined), the inhibition was 18.3%. For `CCOC(=O)Cn1c(=O)oc2cc(S(=O)(=O)NCC3CCCO3)ccc21` (centres undefined) the value was 11.7%. Consider `CCOC(=O)c1cnc(SC)nc1Sc1ccc(Cl)cc1Cl`, for which the inhibition was 81.5% (active). For the compound `Cc1ccccc1OC/C(O)=C(\C#N)c1nc2ccccc2[nH]1`, the inhibition is 45.5%. `COC(=O)Cn1cc(C(=O)c2cccs2)c2ccccc21`: the inhibition is 25.3%. For `O=C(c1ccccc1-c1ccccc1)N1CCOCC1` the value was 5%; for `O=C(CCS(=O)(=O)Cc1ccccc1F)NCCCN1CCCCC1`, -0.3%. For `Cc1cc(C)n(-c2cc(Oc3ccccc3)ncn2)n1`, the inhibition is 21.8%. Consider `O=C(C1CCN(S(=O)(=O)c2cccs2)CC1)N1CCCCCC1`, for which the inhibition is 34.9%.

Turning to `O=C(Cc1ccccc1)n1nc(-c2ccccc2)nc1NCc1ccco1`, the inhibition is 8.8%. As to `CCOC(=O)C1=C(c2ccccc2)N=C2SCC(=O)N2C1c1ccc(O)c(OC)c1` (centres undefined), the inhibition was 33.1%.

For the compound `Cc1cc(C)cc(NC(=O)CSCc2cnn(-c3ccccc3)c2-n2cccc2)c1`, the inhibition is 44%. Take `O=S(=O)(O)CCN1CCOCC1`: the inhibition is 1.4%. Take `Cc1noc(C)c1C(=O)NC(C)c1ccc2c(c1)OCO2` (centres undefined): the inhibition was 32.6%.

As to `CCn1c(SCCC(C)C)nnc1-c1c[nH]c2ccccc12`, the inhibition was 1.7%.

With `COc1ccc(C(C#N)Nc2ccc(C)cc2)cc1` (centres undefined), the inhibition was -0.6%.

Take `COc1ccccc1N1CCN(C(=O)c2ccc(S(=O)(=O)N3CCCCC3)cc2)CC1`: the inhibition was 45.8%.

On to `O=C(Cn1nc(Cc2cccnc2)c2ccccc2c1=O)NCC1CCCO1` (centres undefined), for which the inhibition is 21.3%. Consider `COc1ccc(N/N=C2/CCCCC2=O)cc1`, for which the inhibition was -10.8%. For `Cn1c(=O)[nH]c(=O)c2c1nc(N(CCO)Cc1ccccc1)n2Cc1ccccc1Cl` the value was 25.8%; for `COc1cc(/C=C2\SC(=S)N(Nc3ncc(C(F)(F)F)cc3Cl)C2=O)cc(OC)c1OC`, 4.4%. With `CC(=O)c1cc(C#N)c(SCC(=O)C(C)(C)C)nc1C`, the inhibition is 22.5%. Consider `O=C(Nc1ccc2sc3ccccc3c(=O)c2c1)c1ccccc1Cl`, for which the inhibition is -9%. For `COC(=O)[C@@H](NC(=O)NCc1cccc(OC)c1)C(C)C` the value was -12.5%. For `Cc1[nH][nH]c(=O)c1C(c1ccc(-c2ccc(Cl)cc2)o1)c1c(C)[nH][nH]c1=O` the value was 22.5%.

For the compound `COCCn1nnnc1C(c1ccccc1Cl)N1CCN(c2ccccc2OC)CC1` (centres undefined), the inhibition is 39.5%.

In the case of `CC1(C)C2CCC1(C)C(OC(=O)CCn1ccnc1)C2` (centres undefined), the inhibition is 95.6% (active). The same measure for `C=CCNC(=O)c1ccc(C)c(Br)c1`: -17.9%. As for `CC(=O)c1nn(-c2cccc(Br)c2)cc1C(=O)c1cccc2ccccc12`, the inhibition was -72%.

As for `CC(C)CNC(=O)CC(c1ccccc1)c1c(O)ccc2ccccc12` (centres undefined), the inhibition is 71.2% (active). `O=c1/c(=C/c2ccc(CNS(=O)(=O)c3ccccc3)o2)sc2n1CCN=2`: the inhibition is 71.2% (active). As for `CCn1c2c(c3ccc(OC)cc31)CCCC2=O`, the inhibition is 41.1%.

For the compound `CN1C(=O)c2ccccc2C(C(=O)NCCCN2CCCC2)C1c1c[nH]c2ccccc12` (centres undefined), the inhibition is 4.5%. Regarding `COc1ccccc1NC1=NC2(CCCC2)N=C(N)N1`, the inhibition was -4%. `CCOc1ccc2[nH]c(=O)c(C(c3nnnn3CCOC)N3CCOCC3)cc2c1` (centres undefined): the inhibition is 6.5%. For the compound `O=C(COC(=O)CCC(=O)c1cccs1)NCc1ccco1`, the inhibition was 2.9%. With `Cc1ccc(OCc2nnc(NC(=O)OCC(C)C)s2)cc1`, the inhibition was 20.2%. Regarding `CC1CN(C(=O)CN2C(=O)NC(C)(c3ccccc3)C2=O)CC(C)O1` (centres undefined), the inhibition was -27.2%. The same measure for `COCCn1c(SCc2nc3cc(OC)c(OC)cc3c(=O)[nH]2)nnc1-c1ccncc1`: -18.5%. In the case of `COc1ccc(OC)c(S(=O)(=O)Nc2ccccc2F)c1`, the inhibition was 57.6% (active). For `O=C(NCc1ccco1)C1CCCN(S(=O)(=O)c2ccccc2)C1` (centres undefined) the value was 30.4%. `CCOc1ccc(-c2nnn(CC(=O)N3CCN(c4ccc(OC)cc4)CC3)n2)cc1OCC`: the inhibition was 1.7%. Take `Cc1nc2ccccc2cc1O`: the inhibition was -22.9%. In the case of `Cn1c2ccccc2n2c(=O)c(=O)n(CC(=O)c3ccc(F)cc3)nc12`, the inhibition was -18%. As to `COCCCn1c(Cc2csc(Nc3cccc(Cl)c3)n2)nnc1SCC(=O)OC1CCCCC1`, the inhibition is 44.3%. For `Cc1cc2c(c(=O)n1C)C(C(C)C)C(C#N)=C(N)O2` (centres undefined) the value was 9.3%; for `COc1ccc(CCNC(=O)c2ccc3c(c2)NC(=O)C(N2CCOCC2)S3)cc1OC` (centres undefined), 50.1% (active); for `C=CCN(c1ccc(C(N)=O)cc1)S(C)(=O)=O`, -10.7%.

Consider `CCn1c(C)nc2cc(C(=O)NNS(=O)(=O)c3ccc(C)cc3C)ccc21`, for which the inhibition was -5.3%. For `CCCc1nnc(NC(=O)CN2C(=O)c3ccccc3S2(=O)=O)s1`, the inhibition is 9.5%. The same measure for `CCCn1c(SCC(N)=O)nnc1C(C)C`: -8%; for `CCN(CC)S(=O)(=O)c1ccc2nc(COC(=O)c3n[nH]c4ccccc34)[nH]c2c1`: 77.2% (active); for `Cc1ccc(C2=CSC3=NS(=O)(=O)CCN23)cc1C`: -9.4%. Take `Cc1ccc(NC(=O)c2nc[nH]c2C(=O)N2CCCCC2)c(C(=O)c2ccccc2)c1`: the inhibition was 40.9%.
